For 22 compounds, Potency results are on record in PubChem BioAssay (NCATS).

Records with an inconclusive call do not appear. Activity calls are given as the source filed them. Unless noted, calls come from the whole dose curve; as a rule, active = well fitted inhibition curve with a large enough effect; inconclusive = small, poorly fitted or top-dose-only effect; inactive = no such curve, though single readings can be large or run the other way. Numbered stars: 1 amine (or outer) side, 2 acyl side, 3 side chain; on linkers, the order of the positions; unused ones are H or OH. Bridge positions count the residues as written; N and C are the ends. Square brackets hold non-standard residues; d marks the D form. Peptide text beside a SMILES is read from it. * marks the point of attachment. ξ: configuration not given here. ΔAla(Z-3-ureido) = NC(=O)N/C=C(\N)C(=O)O; X3 = NC1=NCCC(C(N[*:1])C(=O)[*:2])N1; ξβ3hOrn = NCCCC(N)CC(=O)*; Dap = NC[CH](N)C(=O)O
Potency is the fitted concentration of half-maximal effect.

Chain of Tumor susceptibility gene 101 protein (Homo sapiens) (Q99816 whole entry, looked up): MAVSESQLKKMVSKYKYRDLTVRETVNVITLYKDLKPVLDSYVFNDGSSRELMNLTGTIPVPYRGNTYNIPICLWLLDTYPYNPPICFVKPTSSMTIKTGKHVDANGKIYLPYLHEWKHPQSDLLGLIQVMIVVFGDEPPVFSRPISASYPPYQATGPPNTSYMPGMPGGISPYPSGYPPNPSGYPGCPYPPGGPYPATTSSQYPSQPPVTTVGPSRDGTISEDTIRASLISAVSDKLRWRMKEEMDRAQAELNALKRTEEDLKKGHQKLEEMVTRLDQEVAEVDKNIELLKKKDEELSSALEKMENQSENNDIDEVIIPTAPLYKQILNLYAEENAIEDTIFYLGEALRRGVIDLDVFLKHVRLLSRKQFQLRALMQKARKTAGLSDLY

Tested on in one assay: not listed separately
Nature of the assay: S16 Schwann cell PMP22 intronic element firefly luciferase assay (AID 624032). Note: nearly all actives have a fitted effect of over 30% in size. As to conditions: S16 rat Schwann cells, PMP22 element FLuc, 24 h; series mostly up to 57.5 µM. The procedure, abridged: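 Luciferase reporter of PMP22 intronic-element expression in stably transfected S16 rat Schwann cells, read by ONE-Glo luminescence after 24 h compound exposure at 37 C. Activity scaled between DMSO (0%) and positive-control PTC124; concentration-effect curves quality-classified.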
With `CCCCCCCCCCCCCCCCCC[N+](C)(C)CCC[Si](OC)(OC)OC`, the Potency is 0.572 µM (active).

Take `C[n+]1c2cc(N)ccc2cc2ccc(N)cc21`: the Potency was 1.81 µM (active). Turning to `CNC[C@H](O)c1ccc(OC(=O)C(C)(C)C)c(OC(=O)C(C)(C)C)c1`, the Potency was 0.0098 µM (active). The same measure, in the same setting: the same measure for `CC1OC(OC2C(O)CC(OC3C(O)CC(OC4CCC5(C)C(CCC6C5CCC5(C)C(C7=CC(=O)OC7)CCC65O)C4)OC3C)OC2C)CC(O)C1O` (stereo not drawn): 10.2 µM (active).

In the case of `Cc1cn([C@H]2C[C@H](O)[C@@H](CO)O2)c(=O)[nH]c1=O`, the Potency result was “inactive”. As for `COc1cc(-c2ccc(-[n+]3nc(-c4ccccc4)nn3-c3ccc([N+](=O)[O-])cc3)c(OC)c2)ccc1-[n+]1nc(-c2ccccc2)nn1-c1ccc([N+](=O)[O-])cc1`, the Potency was 14.4 µM (active). The same measure, in the same setting: the entry for `CC(=O)NC1[C@H]([C@H](O)[C@H](O)CO)OC(C(=O)O)=C[C@H]1N=C(N)N` (stereo partly drawn) is “inactive”; for `NC(=O)Oc1ccc(Cc2ccccc2)cc1` it is “inactive”; for `C[C@]12C=CC(=O)N[C@@H]1CC[C@@H]1C2CC[C@]2(C)C(C(=O)Nc3cc(C(F)(F)F)ccc3C(F)(F)F)CC[C@@H]12` (stereo partly drawn) it is 16.1 µM (active). The same measure, in the same setting: the same measure for `Cc1ncc(C[n+]2csc(CCOP(=O)(O)O)c2C)c(N)n1`: 7.21 µM (active). Turning to `NCCCC(N)CC(=O)NCC1NC(=O)C(CO)NC(=O)C(N)CNC(=O)C(C2CCN=C(N)N2)NC(=O)/C(=C/NC(N)=O)NC1=O` (stereo not drawn) (H-[Dap]S[Dap](ξβ3hOrn)[ΔAla(Z-3-ureido)][X3]; lactam 1-C; configuration not given here), the Potency result is “inactive”. On to `NC(C(=O)O)[C@@H]1CC(Cl)=NO1` (stereo partly drawn), for which the Potency was 2.56 µM (active).

Tested on in a further assay: not listed separately
Nature of the assay: S16 Schwann cell PMP22 intronic element beta-lactamase assay (AID 624044; calls by dose curve; note: nearly all actives have a fitted effect of over 15% in size). As to conditions: S16 rat Schwann cells, PMP22 element beta-lactamase FRET, 24 h; ratio activity, negative = inhibition: at 38.3 µM (top of the series). The procedure, abridged: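 Beta-lactamase reporter under a PMP22 intronic regulatory element in stable S16 rat Schwann cells; 24 h compound exposure. 460 nm blue signal normalized between DMSO (0%) and potassium clavulanate, with 535 nm FRET tracking viability; curves classed by r2 and response.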
On to `CC1(Cn2ccnn2)[C@H](C(=O)O)N2C(=O)C[C@H]2S1(=O)=O` (stereo partly drawn), for which the Potency was 12.6 µM (active). The same measure, in the same setting: the same measure for `C[C@]12O[C@H](C[C@]1(O)CO)n1c3ccccc3c3c4c(c5c6ccccc6n2c5c31)CNC4=O`: 7.07 µM (active); for `NC(C(=O)O)[C@@H]1CC(Cl)=NO1` (stereo partly drawn): 19.9 µM (active).

The next assay concerns the target Tumor susceptibility gene 101 protein (Homo sapiens) (UniProt Q99816). The assay is described as follows: qHTS Assay for Iinhibitors of HIV-1 Budding by Blocking the Interaction of PTAP/TSG101: Hit Validation (AID 651600). Note: nearly all actives have a fitted effect of over 70% in size. As to conditions: PTAP peptide/TSG101 UEV interaction, biochemical assay; series mostly up to 57.5 µM. An excerpt: Stages of the HIV-1 replication cycle, specifically virus assembly and release, provide underexploited targets for the development of novel antiviral inhibitors. The late stages of HIV-1 replication are mediated by the Gag precursor protein, Pr55Gag. Expression of Pr55Gag is both necessary and sufficient for the production of virus-like particles from Gag-expressing cells. The Gag protein hijacks key host proteins involved in endocytic machinery of the host cell to promote endosomal processing and viral budding. The budding process requires a direct interaction between a […] (PTAP) motif in the p6 domain of Gag and the cellular endosomal sorting protein known as Tsg101. In this way, the Gag PTAP motif promotes the host cells to recruit viral particles to the plasma membrane where the new viral particles are released, effectively turning the host cells into viral factories. A fluorescence anisotropy assay has been developed to quantitatively measure the PTAP-Tsg101 interaction which can be used to screen for inhibitors of this interaction.
NIH Molecular Libraries Probe Production Network [MLPCN]
NIH Chemical Genomics Center [NCGC]
PI Name: Dr. Eric Freed, NCI
Two uL of the Tsg101 binding domain in buffer (10 mM HEPES pH 7.5; 0.15 M NaCl, 0.01% Tween 20; 3 mM EDTA;0.1 mM TCEP) was dispensed into Greiner black MB 1536-well plates (final concentration 10 uM). Then, 23 nL of compounds or DMSO were delivered to each well using a pin tool. Finally, 2 uL of a FITC-labeled peptide containing the PTAP motif (1) in the same buffer was dispensed (50 nM final concentration) and the binding was allowed to proceed for 20 min. at r.t. Fluorescent polarization was determined using FITC excitation and polarized emission filters on a Perkin Elmer Viewlux.
Keywords: Tsg101, PTAP, Gag, HIV, fluorescent polarization, MLSMR, MLPCN, NIH Roadmap, qHTS, NCGC
A general note: In qHTS, concentration-response curves come from the screen itself.
Regarding `N#CCN1CCN(c2ccc(C(F)(F)F)cc2)CC1`, the Potency result was “inactive”.

Turning to `COc1cccc2c1C(=O)c1c(O)c3c(c(O)c1C2=O)CC(O)(C(C)=NO)CC3OC1CC(N)C(O)C(C)O1` (stereo not drawn), the Potency is 10.3 µM (active).

Turning to `Cc1cc(N2CCCC2)ccc1C=C(C#N)C#N`, the Potency entry was “inactive”. Same read-out and setting: the entry for `COc1ccc(N2C(=O)NC(=O)/C(=C\c3cn(C)c4ccccc34)C2=O)cc1` is “inactive”; for `CN1Cc2c(c(C#N)c(N)n(C)c2=S)CC1(C)C` it is 32.6 µM (active); for `Nc1ccc2c3c(cccc13)-c1ccccc1-2` it is 9.19 µM (active). As to `CC(C)C[C@H]1C(=O)N2CCC[C@H]2[C@]2(O)O[C@](NC(=O)[C@@H]3C=C4c5cccc6[nH]cc(c56)C[C@H]4N(C)C3)(C(C)C)C(=O)N12`, the Potency entry was “inactive”.

For the compound `CCOC(=O)c1c(/N=C/c2c(O)n(-c3ccccc3F)c(=S)[nH]c2=O)sc2c1CCCC2`, the Potency was 16.3 µM (active).
